# A selection: hits, their analogues and other compounds. The true share with any hit is near 3.5%.
# Pf apPOL inh: Pf-apPOL inhibitors, biochemical, fluorescence | hit rate 0.25% among 210,000 | inhibition, % at 10 µM | Plasmodium falciparum apicoplast DNA polymerase (apPOL) | Recombinant Pf-apPOL, molecular beacon fluorescence, 1.5 h
# mHTT-CaM PPI inh: mutant huntingtin-calmodulin interaction inhibitors – biochemical, AlphaScreen, primary screen. AlphaScreen His-mHTT/GST-CaM binding, luminescence. inhibition, % at 15 µM. hit rate 3.6% among 190,000. AID 1671202, 2021;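 also: 0% = both proteins with DMSO and 100% = one protein alone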
# An asterisk follows results filed as active; . = not tested or not shown. Rule as the data show it: active = inhibition above about 50%; inactive = the rest.
SMILES,Pf apPOL inh,mHTT-CaM PPI inh
O=C1Nc2cc(C(=O)N3CCN(c4ccc(Cl)cc4)CC3)ccc2N2CCCCC12 (centres undefined),2.2,26.6
CSc1nnc(-c2ccco2)c(-c2ccco2)n1,-4.6,31.0
Cc1c(-c2ccc(/C=C3\SC(=N)NC3=O)o2)ccc([N+](=O)[O-])c1C,1.9,41.0
Cc1ccc(CNC(=O)C2CCCN(C(=O)Cc3cccc4ccccc34)C2)o1 (centres undefined),0.8,26.2
O=C1CSC(c2ccc(Br)s2)N1c1ccc(Br)cc1 (centres undefined),-1.4,-30.0
CCN1C(=O)Cc2ccccc2C1C(=O)N1CCN(c2cccc(Cl)c2)CC1 (centres undefined),2.8,5.1
O=C(c1cccc(F)c1)N1CCCC(c2ccnc(Nc3ccccc3)n2)C1 (centres undefined),0.1,17.9
CCC1=C(C)/C(=C\c2[nH]c(C)c(CC)c2C)N=C1C,-3.3,95.0*
Cc1cccn2c(=O)c3cc(C(=O)NCc4ccccc4)c(=N)n(Cc4ccco4)c3nc12,12.3,38.0
CCN(CCCNC(=O)CC(C(=O)N1CCc2ccccc21)n1ccnc1)c1cccc(C)c1 (centres undefined),-10.5,74.0*
COc1ccccc1-c1c(Cc2ccccc2)[nH]n2c(=O)cc(-c3ccccc3)nc12,1.8,67.3*
Cc1cccc(Cn2c3c(c(C)c2C(=O)NCc2ccccn2)CCCC3)c1,3.7,85.8*
COc1ccc(OC)c(NC(=O)c2ccc(Cl)cc2)c1,-3.4,-5.5
CC(C)CC(=O)N1CCCC(c2ccnc(Nc3ccccc3)n2)C1 (centres undefined),-2.0,70.8*
Nc1ccc(Nc2nc(-c3ccccc3)cs2)cc1,5.7,96.9*
CCOC(=O)c1cccc(NC(=O)N2CC3CCCN3c3ccccc32)c1 (centres undefined),-0.3,77.5*
N#CC1=C(N)C(C#N)(C#N)C(c2ccncc2)C2CCCC=C12 (centres undefined),-1.2,2.0
O=C(CN1N=NC2C(=O)N(c3ccccc3)C(=O)C21)Nc1ccc(Br)cc1 (centres undefined),-4.2,0.0
COc1ccccc1C1CC(c2ccc(Cl)cc2)Nc2ncnn21 (centres undefined),-3.3,54.0*
O=C(c1ccc(-c2ccsc2)nc1)N1CCCC1,-6.2,-1.3
O=C(NCc1cnccn1)c1ccnc(N2CCNC(c3ccccc3)C2)c1 (centres undefined),1.1,69.5*
Cc1cc(C)nc(NS(=O)(=O)c2ccc(NC(=O)CSc3ncn[nH]3)cc2)n1,61.8*,-2.0
COCCn1cc2c3c(cccc31)CN(C(=O)c1ccc(C)cc1)CC2,-6.6,67.8*
CC(C)Cn1c(=O)c(N2CCN(C(=O)Nc3ccccc3Cl)CC2)nc2ccncc21,-15.1,1.3
O=[N+]([O-])c1cccc(C2Nc3c(cccc3C(F)(F)F)C3C=CCC32)c1 (centres undefined),1.1,58.0*
SMILES,Pf apPOL inh,mHTT-CaM PPI inh
Brc1cc2c(cc1[C@H]1Nc3ccccc3[C@H]3C=CC[C@H]31)OCO2,6.5,.
COc1cccc(CN2CCc3c(cc(C(=O)N(C)C)n3C)C2)c1,-3.2,10.1
COc1ccc(OC)c(N2CCN(Cc3cccc(C)c3)C(C)C2=O)c1 (centres undefined),0.6,62.3*
Fc1ccc(C2Cn3nc(-c4nc(-c5ccc(F)c(F)c5)no4)cc3CO2)cc1 (centres undefined),-6.4,6.6
CCc1cc(C(=O)N2CCN(c3cc(C)ccc3C)CC2)nc2ccnn12,1.4,54.1*
COc1ccc(-c2noc(CSc3nnc(C(F)(F)F)n3C)n2)cc1,1.9,.
Cc1ccccc1NC(=O)Cn1cccc1-c1nnc(C2CC2)o1,-2.1,-3.4
Cn1c(N2CCC(C(=O)N3CCN(c4ccccn4)CC3)CC2)cc(=O)n(C)c1=O,-4.2,29.1
Oc1cccc(C2c3cccn3CCCN2Cc2cc(Cl)ccc2O)c1 (centres undefined),-1.6,100.3*
CCOc1ccc(OCC)c(NS(=O)(=O)c2ccc(OCC)c3ncccc23)c1,-6.9,27.0
O=C(NCc1ccc(F)cc1)N1CCn2cccc2C1Cc1ccccc1 (centres undefined),-5.0,21.6
CCCCC[C@H](C)N1C[C@@H](COCc2ccccc2)Oc2cc(N3CC[C@@H](O)C3)ccc2S1(=O)=O,-6.6,74.0*
COc1cccc(CN2CCc3c(cc(C(=O)NCc4cccnc4)n3C)C2)c1,-4.7,9.3
Cc1cc(NC(=O)c2ccc(C(=O)Nc3cc(C)on3)nc2)no1,0.2,-5.6
O=C(Cn1nnc2ccccc21)c1ccc([N+](=O)[O-])cc1,2.1,5.0
COc1ccc(N(C(=O)COc2ccccc2C)S(=O)(=O)c2ccc(Cl)cc2)cc1,-8.5,8.0
CCOc1ccccc1C1N(c2ccc(Cl)cc2)C(=O)C2CCCN21 (centres undefined),-2.3,50.6*
CCc1cc2c(=O)c(-c3nc4ccccc4n3C)c(CCC(=O)O)oc2cc1OC(=O)C(C)(C)C,-5.9,14.9
CCC(C)N1Cc2cc(NC(=O)Cc3ccccc3)ccc2OCC1=O (centres undefined),-2.2,10.6
c1ccc(CNc2nc(-c3ccncc3)nc3c2CCC3)nc1,-14.1,6.5
COc1ccc(Cl)cc1NC(=O)CSC1=NS(=O)(=O)c2cc(Cl)ccc2N1,-10.2,-18.4
CCCS(=O)(=O)N1CC(C)C(c2nc(-c3ccccc3)no2)C1 (centres undefined),5.3,-5.9
CCC(C)c1ccccc1OCCOCCN1CCOCC1 (centres undefined),-8.8,0.3
CCOc1cccc2c1OC1(CCCCC1)N1N=C(c3cccs3)CC21 (centres undefined),-20.7,22.0
CCOc1ccc(C(=O)Nc2ccc([N+](=O)[O-])cc2OC)cc1Br,-15.6,-3.7
SMILES,Pf apPOL inh,mHTT-CaM PPI inh
Cc1ccc(C=C2Oc3c(ccc(O)c3CN3CCCC3)C2=O)o1,9.0,12.5
O=C1NC(c2ccc(-c3ccc(F)cc3)o2)Nc2sc3c(c21)CCCC3 (centres undefined),19.0,63.0*
O=C1C2CC=CCC2C(=O)N1c1ccc(NC2CCCc3ccccc32)c([N+](=O)[O-])c1 (centres undefined),-22.4,47.0
COCCn1cc2c3c(cccc31)CN(C(=O)c1ccccc1Br)CC2,-6.7,68.7*
CCOc1ccccc1C1CC(c2ccccc2Cl)Nc2ncnn21 (centres undefined),1.9,36.2
COc1ccc2c(=O)c(Oc3ccccc3F)c(C)oc2c1C,-4.0,10.7
COc1ccc(CNc2ccccc2SC)cc1OC,2.7,15.1
Cc1oc2c(CN(C)C)c(O)ccc2c(=O)c1-c1ccccc1,-5.9,-4.5
Cc1ccc(N2NC(=O)/C(=C\c3ccc(Br)cc3)C2=O)cc1C,28.2,4.0
C=CCN1C(=O)/C(=c2/sc3nc4ccccc4n3c2=O)c2ccccc21,-6.6,5.0
COc1ccc(C)cc1NC(=O)C1C2C=CC(C2)C1C(=O)O (centres undefined),-3.7,1.4
Cc1cc(C(=O)N2CCC3(CC2)OCCO3)c2ccccc2n1,-7.5,-6.0
CCn1cc(Cl)c(C(=O)N2CCCCC2CCN2CCCC2)n1 (centres undefined),-2.6,-5.5
COc1ccc(NC(=O)COc2cc(C)ccc2C)c([N+](=O)[O-])c1,-0.8,2.1

# Source: PubChem BioAssay (University of Kansas High Throughput Screening Laboratory)
